Only a selection was taken, and hits are over-represented in it overall.
RECQ1 helicase: RECQ1 (human) helicase inhibition | 0.54% of 240,000 active | Potency, µM (highest dose often 57.3 µM), for the others: at the top dose activity, negative = inhibition, usual class: inhibitors | RECQ1 DNA unwinding, red fluorescence kinetic read | AID 2549 | P46063;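 note: plate controls were vehicle for no effect and no enzyme for full effect; nearly all actives have a fitted effect of over 30% in size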
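50 nM RECQ1T1 preincubated 15 min with compound in Tris pH 8.0 buffer with MgCl2, DTT, Tween-20 and 2.5 ug/ml poly(dI-dC); started with 200 nM TAMRA/BHQ-2 forked duplex and 2 mM ATP. Unwinding read as fluorescence (525/598 nm), two reads 2 h apart.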
APE1 inh: blocks human APE1 abasic DNA cleavage | recombinant APE1, TAMRA/BHQ-2 abasic DNA cleavage fluorescence | AID 2517 | Potency, µM (top dose mostly 65.8 µM), inactives show top-dose activity change, negative = inhibition, actives largely listed as inhibitors | P27695 | 0.35% of 350,000 active;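 note: plate controls were vehicle for no effect and reference inhibitor for full effect; nearly all actives have a fitted effect of over 55% in size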
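Activity was derived from the fluorescence gain between first and third kinetic reads (60 s intervals, ex 525/em 598 nm) after 50 nM THF-abasic TAMRA/BHQ-2 duplex was added to 0.75 nM APE1 preincubated 15 min with compound.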
BLM inh: blocks DNA unwinding by human BLM helicase; Potency, µM (doses to about 56.1 µM), for inactives: at the top dose activity change, negative = inhibition, hits mostly inhibitors; recombinant BLM DNA unwinding, fluorescence dequenching; AID 2528; 0.2% of 350,000 active;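 note: plate controls were vehicle for no effect and no enzyme for full effect; nearly all actives have a fitted effect of over 35% in size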
Target sequence (P54132 whole entry, looked up): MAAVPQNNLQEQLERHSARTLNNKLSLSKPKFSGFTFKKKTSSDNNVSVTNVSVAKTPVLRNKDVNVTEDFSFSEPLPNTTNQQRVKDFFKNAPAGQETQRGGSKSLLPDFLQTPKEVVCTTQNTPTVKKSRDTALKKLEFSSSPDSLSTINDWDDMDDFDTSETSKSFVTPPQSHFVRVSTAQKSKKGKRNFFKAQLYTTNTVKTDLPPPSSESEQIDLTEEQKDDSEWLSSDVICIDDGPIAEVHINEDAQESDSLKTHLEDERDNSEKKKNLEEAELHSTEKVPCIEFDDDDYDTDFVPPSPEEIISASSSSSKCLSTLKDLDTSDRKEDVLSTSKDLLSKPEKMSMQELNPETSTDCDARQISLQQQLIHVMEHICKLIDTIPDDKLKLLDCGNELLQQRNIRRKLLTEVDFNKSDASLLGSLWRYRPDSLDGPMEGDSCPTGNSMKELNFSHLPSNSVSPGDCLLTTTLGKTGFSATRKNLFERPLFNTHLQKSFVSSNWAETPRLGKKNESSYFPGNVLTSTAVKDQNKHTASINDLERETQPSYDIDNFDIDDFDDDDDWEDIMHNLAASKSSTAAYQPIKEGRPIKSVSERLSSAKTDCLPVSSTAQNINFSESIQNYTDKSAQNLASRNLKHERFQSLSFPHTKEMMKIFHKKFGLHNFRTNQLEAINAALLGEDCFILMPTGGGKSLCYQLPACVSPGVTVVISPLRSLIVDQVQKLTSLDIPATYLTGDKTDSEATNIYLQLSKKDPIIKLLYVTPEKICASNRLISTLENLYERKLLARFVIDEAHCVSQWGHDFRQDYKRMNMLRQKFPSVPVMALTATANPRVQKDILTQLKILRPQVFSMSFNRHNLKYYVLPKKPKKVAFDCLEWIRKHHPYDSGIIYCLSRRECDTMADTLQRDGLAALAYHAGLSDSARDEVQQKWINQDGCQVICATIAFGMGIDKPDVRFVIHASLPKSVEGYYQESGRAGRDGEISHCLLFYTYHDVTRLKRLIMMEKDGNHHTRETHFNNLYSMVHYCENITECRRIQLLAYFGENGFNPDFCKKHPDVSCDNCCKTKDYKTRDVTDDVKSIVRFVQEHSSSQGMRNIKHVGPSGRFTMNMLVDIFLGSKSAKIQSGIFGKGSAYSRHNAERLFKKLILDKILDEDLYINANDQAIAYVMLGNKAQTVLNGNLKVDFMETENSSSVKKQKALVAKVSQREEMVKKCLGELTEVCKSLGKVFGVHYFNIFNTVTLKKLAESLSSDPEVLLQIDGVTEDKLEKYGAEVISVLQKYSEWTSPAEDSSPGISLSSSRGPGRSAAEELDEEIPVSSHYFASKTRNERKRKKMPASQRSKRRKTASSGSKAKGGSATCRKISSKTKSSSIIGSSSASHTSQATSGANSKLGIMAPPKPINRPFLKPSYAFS
KDM4E inh: blocks human JMJD2E demethylase activity. JMJD2E catalytic domain, FDH-coupled NADH fluorescence (FDH is formaldehyde dehydrogenase). Potency, µM (top dose mostly 57.1 µM), for the others: at the top dose activity change, negative = inhibition, hits mostly inhibitors. 1.6% of 230,000 active; active = well fitted inhibition curve with a large enough effect, not every such curve was filed as active; inconclusive = small, poorly fitted or top-dose-only effect, or another doubt; inactive = no such curve, though single readings can be large or run the other way;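 note: 0% = wells with enzyme and -100% = buffer wells without enzyme; nearly all actives have a fitted effect of over 50% in size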
L3MBTL1 inh: inhibitors of human L3MBTL1; AlphaScreen L3MBTL1–H3K9me1 peptide binding; Potency, µM (doses to about 57.1 µM), without a hit: at the highest dose activity, negative = inhibition, most hits filed as inhibitors; 0.66% of 230,000 active; AID 485360; note: nearly all actives have a fitted effect of over 60% in size
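Displacement of a biotinylated histone H3(1-15) peptide monomethylated at Lys9 (75 nM) from L3MBTL1 (50 nM) was measured by AlphaScreen after a 30 min room-temperature compound incubation; cefsulodin titration served as intraplate control.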
GoLoco inh red: inhibitors of human Gai1-RGS12 GoLoco interaction (red fluorophore); P63096; Gai1:RGS12 GoLoco peptide FP, rhodamine, 10 min; Potency, µM (top dose mostly 61.6 µM), inactives show at the highest dose activity, negative = inhibition, actives largely listed as inhibitors; 0.44% of 230,000 active; AID 880; active = well fitted inhibition curve with a large enough effect, not every such curve was filed as active; inactive = no such curve, though single readings can be large or run the other way; note: nearly all actives have a fitted effect of over 30% in size
* hit, by the source's call; i = inactive; ? = inconclusive; . = not tested or not shown; [ ] = remark or other dose. Unless noted, calls come from the whole dose curve; as a rule, active = well fitted curve in the direction sought with a large enough effect; inconclusive = small, poorly fitted or top-dose-only effect, or another doubt; inactive = no such curve, though single readings can be large; an effect the other way counts as inactive or inconclusive. Unless noted, % is set by controls: 0 for no effect and ±100 for the full control effect; potency is the fitted concentration of half-maximal effect.

SMILES	RECQ1 helicase	APE1 inh	BLM inh	KDM4E inh	L3MBTL1 inh	GoLoco inh red
CSc1ccccc1NC(=O)COC(=O)c1ccccc1O	i	0%	-1%	13%	9%	0%
COc1ccc(/C=C2\C(=O)NC(=S)N2C(=O)c2ccc(C)cc2)cc1	17%	-2%	25µM*	?	-14%	136%
O=C1NCCCC1C(=O)N1CCCCC1 (stereo not drawn)	-7%	0%	1%	4%	.	5%
CCN(CC)S(=O)(=O)c1ccc2c(c1)N(CC(=O)Nc1ccc(F)cc1F)C(=O)C1CCCN21 (stereo not drawn)	.	.	0%	.	.	.
COC(=O)c1cccnc1-n1c(=O)c2cccnc2n(CC(=O)Nc2cccc(C(F)(F)F)c2)c1=O	.	.	-3%	.	.	.
Cc1c(N=Nc2ccc(O)cc2)c(=O)n(-c2ccccc2)n1C	19%	-1%	6%	1%	?	9%
Cc1ccc(S(=O)(=O)N2CCN(CC(=O)N/N=C\c3ccc(O)c(O)c3)CC2)cc1	10%	-6%	-3%	16µM*	.	-11%
Oc1c(Br)cc(Br)cc1CN(Cc1cc(Br)cc(Br)c1O)C1CCCCC1	.	.	.	.	.	0%[14.2 µM]
O=C(O)CCCCn1c(SCc2cc(=O)n3cc(Cl)ccc3n2)nc2ccsc2c1=O	0%	-2%	2%	?	5%	8%
CN1CCc2cc(O)c(O)cc2C(c2ccccc2)C1 (stereo not drawn)	i	35%	.	20µM*	2%	4%
Cn1cc(/C=C2\SC(=S)N(NC(=O)c3ccccc3Cl)C2=O)c2ccccc21	-18%	-6%	-1%	-2%	-5%	-82%
Oc1ccc(CN2CCCc3ccccc32)c2cccnc12	2%	-4%	-5%	8.9µM*	28µM*	-2%
CCN(CC)c1ccc(/C=N/Nc2ccccc2)c(O)c1	16%	2%	-5%	16µM*	-9%	-2%
Oc1cccc2ccc(SSc3ccc4cccc(O)c4n3)nc12	.	.	.	.	.	0%[14.2 µM]
COC(=O)C1=C(C(=O)OC)[C@@H]2N(C)c3ccccc3[C@@]23C[C@@H](C(=O)OC)N(S(=O)(=O)c2c(C)noc2C)C3=N1	-22%[11.5 µM]	-5%[12.4 µM]	1%[12.4 µM]	-3%[11.4 µM]	.	2%[14.2 µM]
COc1ccccc1N1CCN(c2ccc(-c3ccccc3)nn2)CC1	8%	3%	6%	?	-29%	13µM*
CCCN1CCN(c2ncnc3c2nnn3Cc2ccccc2)CC1	-6%	14%	2%	2%	.	-7%
Cc1ccc(NC(=O)CN(C)C(=O)c2cccc(-n3cccc3)c2)cc1	.	0.95µM*	.	.	4µM*	.
Clc1cccc(N/N=C/c2ccc(N3CCOCC3)s2)c1	-10%	-1%	-8%	11µM*	-15%	-4%
COc1ccc(O)c(/C=N/NC(=S)Nc2cccc(S(=O)(=O)N(C)C)c2)c1	i	24%	-18%	-6%	10µM*	9%
Nc1ccc2nc(-c3cccc(-c4nc5ccc(N)cc5[nH]4)n3)[nH]c2c1	.	-90%	14µM*	.	.	.
Cc1ccc(C)c(S(=O)(=O)NC2CCSC2=O)c1 (stereo not drawn)	.	-6%	.	.	6%	.
CC1C/C(=C/c2ccco2)C(=O)/C(=C/c2ccco2)C1 (stereo not drawn)	6%	4%	-20%	25%	3.2µM*	17%
CCN[C@@H]1C[C@H](N)[C@@H](OC2OC(CN)=CCC2N)[C@H](O)[C@H]1O[C@H]1OC[C@](C)(O)[C@H](NC)[C@H]1O (stereo partly drawn)	.	1%[21 µM]	.	.	.	.
CN1CCc2cc(Cl)c(O)cc2C(c2ccccc2)C1 (stereo not drawn)	-6%	-1%	.	4%	.	10%
SMILES	RECQ1 helicase	APE1 inh	BLM inh	KDM4E inh	L3MBTL1 inh	GoLoco inh red
Cc1c(Cl)cccc1NC(=O)c1ncoc1-c1ccco1	.	.	-2%	.	.	.
CC(C)(C)n1ncc2c(=O)n(Cc3cccc(-c4ccccc4)c3)cnc21	.	-4%	.	.	.	.
COC(=O)CCC(=O)OC1(C)C(=O)C2=CN(CCCOC(C)C)C(c3ccc(OC)cc3)=CC2=C(Br)C1=O (stereo not drawn)	i	12%	-22%	4.5µM*	.	24%
FC(F)(F)c1ccccc1-c1cncnc1NCCc1cnc[nH]1	?	15%	4%	6%	.	-3%
COc1cc(/C=C2\SC(=S)N(NC(=O)c3cccnc3)C2=O)ccc1O	25µM*	?	-4%	-14%	.	265%
Cc1nc(NCc2ccccc2)c2nc(-c3ccccc3)n(CC3CCN(C)CC3)c2n1	-6%	?	3%	?	.	5%
Cc1cccn2c(=O)cc(COc3ccc(NC(=O)C(C)Oc4ccccc4)cc3)nc12 (stereo not drawn)	.	.	-5%	.	.	.
O/N=C/c1ccc2cccc(O)c2n1	10%	-3%	-3%	32µM*	.	4%
COc1ccc(-n2sc3c(c2=S)-c2cc(OC)ccc2NC3(C)C)cc1	-11%	-4%	-7%	-9%	32µM*	5%
CCCC(=O)c1cc(O)c(O)cc1O	1.1µM*	0.89µM*	.	.	.	-17%
COc1ccccc1Nc1cc(C(=O)NCc2cccs2)c2ccccc2n1	.	.	-2%	.	.	.
Cc1ccc(C)c(/C=C/C(=O)c2ccccc(=O)c2O)c1	-12%	-9%	-13%	22µM*	1%	14%
O=C(Nc1ccccc1)C1=C[C@H](c2csc3ccccc23)C[C@H](OCCCCO)O1	40µM*	3%	-5%	0%	4%	4%
Cc1nc(N/N=C/c2ccccn2)sc1C	-7%	3%	-5%	13µM*	-19%	3%
O=Cc1ccc(-n2cccn2)cc1	-1%	2%	-5%	14µM*	9%	11%
Cc1cc(/C=C\c2ccc3cc(N(C)C)ccc3[n+]2C)c(C)n1-c1ccccc1	-1%[25.9 µM]	-28%	?	?	32µM*	-19%[21.6 µM]
Cc1noc(C)c1COc1ccc(C(=O)Nc2ccccn2)cc1	.	17%	-2%	.	.	.
OC[C@@H]1[C@@H](c2ccccc2)C(c2cccc(Cl)c2)=NN1c1ccccc1	32µM*	-13%	-11%[75.6 µM]	.	90%	14%[88.7 µM]
CC1C[N+](=C2C=C(N3CCOCC3)CC(C)(C)C2)CC(C)O1 (stereo not drawn)	i	0%	-1%	25µM*	.	25µM*
Cc1ccc2[nH]c(=O)c(-c3nc4cc(C)ccn4c3NCc3ccco3)cc2c1	-2%	11%	-9%	3.2µM*	-4%	8%
Oc1ccc(/C=C/c2ccc3cccc(O)c3n2)cc1Br	.	26%	-10%	.	.	.
CC1CN(S(=O)(=O)c2ccc(C(=O)Nc3nccs3)cc2)CC(C)O1 (stereo not drawn)	1%	5%	0%	-1%	7%	-11%
